An excerpt weighted towards active compounds, which were near 6.9% of everything screened.
Vif-A3F inh – inhibitors of Vif-A3F interaction; HeLa A3F-eYFP + Vif (tagged APOBEC3F with the HIV-1 protein that degrades it), YFP fluorescence increase; Potency, µM (titrated, usually from 46.1 µM), for inactives: top-dose activity, negative = active; 390,000 compounds, 0.2% hits; AID 602313; also: potency is read from the fitted curve at half-maximal effect; % of control where 0% means no effect; nearly all actives have a fitted effect of over 65% in size
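HeLa cells stably expressing A3F-eYFP plus Vif, plated and incubated overnight at 37 deg C, then exposed to compounds overnight at 37 deg C. Blocked degradation read as raised yellow fluorescence (Ex 488/Em 500-530).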
IL1B secr inh – inflammasome signaling inhibition, IL-1 beta readout; THP-1 LPS/ATP IL-1B secretion, AlphaLISA, 16 h; active compounds read low; activity change, % at 57.5 µM; 360,000 compounds, 4.7% hits; AID 743279; in the data active = activity change below about -50%; inconclusive = mostly about -30% to -49%; also: % is scaled to controls: 0 for no effect and ±100 for the full control effect
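THP-1 cells pretreated 1 hr with compounds (up to 57.5 uM final), then stimulated with LPS (250 ng/mL final) plus ATP (1.25 mM final); secreted IL-1B measured by AlphaLISA after 16 hr, decreased signal indicating inhibition.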
Vif-A3G inh – Vif-A3G binding inhibition | Q9HC16 | HeLa A3G-eYFP + Vif (tagged APOBEC3G with the HIV-1 protein that degrades it), YFP fluorescence, overnight | Potency, µM (doses to about 46.1 µM), for the others: top-dose activity, negative = active, usual class: inhibitors | 410,000 compounds, 0.076% hits | AID 602310; also: potency is read from the fitted curve at half-maximal effect; % is scaled to controls: 0 for no effect and ±100 for the full control effect; nearly all actives have a fitted effect of over 60% in size
Target sequence (Q9HC16 whole entry, looked up): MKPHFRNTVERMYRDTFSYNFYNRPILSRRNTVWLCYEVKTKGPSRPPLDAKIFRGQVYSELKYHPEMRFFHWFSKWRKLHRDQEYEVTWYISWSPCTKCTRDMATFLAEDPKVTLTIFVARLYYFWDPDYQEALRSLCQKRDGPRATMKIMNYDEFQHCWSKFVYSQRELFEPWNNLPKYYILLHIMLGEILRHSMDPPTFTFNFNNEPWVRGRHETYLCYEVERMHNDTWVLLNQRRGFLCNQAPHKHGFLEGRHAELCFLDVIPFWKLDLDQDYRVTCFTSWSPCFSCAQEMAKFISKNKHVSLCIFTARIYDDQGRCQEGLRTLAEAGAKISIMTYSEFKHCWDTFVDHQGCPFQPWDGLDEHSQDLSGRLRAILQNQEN
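Read-out is eYFP fluorescence (Ex 488/Em 500-530) from Vif-expressing HeLa A3G-eYFP cells; more signal means A3G escaped Vif-mediated degradation. Cells plated overnight, compound pinned in, incubated overnight at 37 deg C.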
Giardia killer – Giardia lamblia killing | Giardia lamblia trophozoite viability | 340,000 compounds, 0.15% hits | activity change, % at 7.66 µM, hits read low | AID 540267; in the data active = activity change below about -80%; inconclusive = between about -30% and that limit;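 also: parasites exposed to compound for two days anaerobically before the ATP read; % is scaled to controls: 0 for no effect and ±100 for the full control effect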
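Compounds were tested on trophozoites seeded at 100 cells/well and held 48 hrs at 37 deg C anaerobically. An ATP-based luminescent kit measured the remaining live cells.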
MCF10A rerep – induces DNA re-replication in MCF 10a normal breast cells | MCF 10A DNA re-replication, Hoechst nuclear intensity, 48 h | Potency, µM (top dose mostly 46.1 µM), for the others: at the top dose activity, positive = re-replication, most hits filed as activators | 350,000 compounds, 2.9% hits; also: potency is read from the fitted curve at half-maximal effect; % of control where 0% means no effect; nearly all actives have a fitted effect of over 50% in size
SW480 rereplic – induces DNA re-replication in SW480 colon adenocarcinoma cells; SW480 DNA re-replication, Hoechst DNA content imaging, 48 h; 340,000 compounds, 1.8% hits; AID 624297; Potency, µM (highest dose often 46.1 µM), without a hit: at the top dose re-replication activation, most hits filed as activators; also: potency is read from the fitted curve at half-maximal effect; % of control where 0% means no effect; nearly all actives have a fitted effect of over 55% in size
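Compounds, transferred as 23 nL by pin tool, were incubated with cells for 48 hr; DNA content per nucleus was then quantified by Hoechst staining and fluorescence plate imaging.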
Numbers without * were called inactive; i = inactive; ? = inconclusive; / = no result shown; [ ] = remark or other dose. Unless noted, calls follow the shape of the dose curve; as a rule, active = well fitted curve in the direction sought with a large enough effect; inconclusive = small, poorly fitted or top-dose-only effect, or another doubt; inactive = no such curve, though single readings can be large; an effect the other way counts as inactive or inconclusive.

SMILES	Vif-A3F inh	IL1B secr inh	Vif-A3G inh	Giardia killer	MCF10A rerep	SW480 rereplic
Cc1cccc(NS(=O)(=O)c2ccc3c(c2)CCN3C(=O)C2CC2)c1C	0.1%	/	-1.7%	/	/	/
Cc1ccc(NS(=O)(=O)c2ccc(-c3cc(C)no3)cc2)c(Br)c1	-1.5%	/	-21.1%	/	/	/
Cc1cccc(-c2nc(CSCC(=O)N3CCN(c4ccccn4)CC3)c(C)o2)c1	-2.1%	-59.4*	-0.6%	0.4	?	5.1%
Cc1cc(F)ccc1NC(=O)C1CCC(CNS(=O)(=O)c2ccc3c(c2)CCCC(=O)N3)CC1 (centres undefined)	4.5%	/	1.8%	/	/	/
COc1ccc(NC(=O)Cn2c(SCc3ccc(F)cc3)nc3cccnc32)c(OC)c1	0.6%	/	3.0%	/	/	/
CCOC(=O)C1CCN(S(=O)(=O)c2ccc(-n3cnnn3)c(C)c2)CC1	-4.3%	25.1	1.6%	-2.5	11.6µM*	?
ClCCn1cnc2c(SCc3ccccc3)ncnc21	-3.6%	-55.5*	1.1%	-25.6	16.4%	?
Cc1cc(=O)[nH]c2ccc(O)cc12	/	/	-4.3%	/	/	/
COc1cc(-c2cc(NC=O)c3ncc(-c4ccc(C(C)=O)cc4)n3c2)cc(OC)c1OC	/	-58.7*	?	/	/	/
O=C(CSc1nc2c([nH]c3ccccc32)c(=O)n1-c1ccc(Cl)cc1)N1CCCCCC1	-9.0%	/	-5.8%	/	/	/
COCCn1c(=NC(=O)c2ccc(S(=O)(=O)N3CCc4ccccc4C3)cc2)sc2cc(S(N)(=O)=O)ccc21	6.8%	101.6	-8.4%	-5.9	-1.7%	-4.1%
Cc1ccc(NS(=O)(=O)c2ccc(C(=O)N3CCN(S(=O)(=O)c4ccccc4)CC3)cc2)cc1	-18.8%	3.1	-0.9%	9.7	7.4%	25.9µM*
CCOc1ccc(/C=N/NC(=O)c2cc(-c3cccn3C)n[nH]2)cc1	-4.1%	-58.7*	-6.5%	-10.4	12.7%	-1.4%
CC(=O)c1cccc(NC(=O)c2ccccc2N(Cc2ccccc2)S(C)(=O)=O)c1	-0.9%	-18.0	-0.4%	6.9	2.31µM*	-18.9%
Cc1ccc(Sc2ccc(/C=C3/C(=O)NN(c4ccccc4)C3=O)o2)cc1	-12.0%	-24.2	3.0%	?	4.8%	-1.7%
CCC/C=C1/CCCOC(C(=O)NCc2ccc(C)o2)(C(F)(F)F)C1 (centres undefined)	-13.4%	-62.7*	-13.4%	18.9	?	?
Cc1cc(C)n(-c2nc3ccccc3nc2N2CCN(C(=O)c3ccc(Cl)cc3)CC2)n1	-0.2%	-58.7*	0.0%	2.9	1.84µM*	20.6µM*
Cc1ccc([N+](=O)[O-])c(OCCN2CCCCCC2)c1	4.6%	0.0	-7.5%	34.3	-3.4%	-4.2%
CC(C)CCn1c(Sc2nc3ccccc3o2)nc2c1c(=O)[nH]c(=O)n2C	-3.5%	-105.0*	-0.2%	9.5	?	?
COc1ccc2c(c1)c1c(c(=O)n(-c3ccccc3C)c(=O)n1CC(N)=O)n2C	6.0%	/	3.7%	/	/	/
CCC(=O)c1ccc2c(c1)N(CCCN1CCN(CCO)CC1)c1ccccc1S2	/	/	/	/	33.5µM*	?
Cc1nnc(NC(=O)CSCc2cc(=O)c3cc(Cl)ccc3[nH]2)s1	0.7%	/	0.7%	/	/	/
OCC1(Cc2ccccc2)CCN(Cc2cnn(-c3ccccc3F)c2)CC1	-0.1%	?	1.1%	11.3	1.4%	7.3%
Cc1ccc2c(c1)C1CN(C)CCC1N2C(=O)Nc1ccc(Cl)cc1 (centres undefined)	5.7%	-72.0*	2.7%	-12.4	7.4%	26.1%
CC1=C(C)/C(=N/OC(=O)c2cccc([N+](=O)[O-])c2)C=CC1=O	-4.6%	-4.4	-2.4%	-2.1	8.2µM*	8.2µM*
CCOC(=O)C1(C)C=C(Nc2cccc(C)c2)C(=O)N1c1ccccc1 (centres undefined)	-3.6%	/	6.9%	/	/	/
COc1ccc2c(c1)nc(SCC(=O)c1ccc(Br)s1)n2C	1.2%	-2.1	-4.4%	-14.8	14.6µM*	?
